Here are results for eleven compounds from ChEMBL document CHEMBL3988442, “University of Dundee, Small-Polar-MMV Screening Library” (2021).

What all share (parameters): scale not given: direction of the effect not stated beside the values
Assay [1] has as its target Protein translocase subunit SecA (Escherichia coli (strain K12)) (UniProt P10408). The experiment in a line: Assay to Identify E. coli SecA ATPase Inhibitors. Type of assay: functional. The settings on record: 30 µM.
For assay [2], the target named is T1, Ubiquitin-activating enzyme e1, putative (Leishmania donovani (strain BPK282A1)) (UniProt E9BSI1).
T1 sequence (whole entry): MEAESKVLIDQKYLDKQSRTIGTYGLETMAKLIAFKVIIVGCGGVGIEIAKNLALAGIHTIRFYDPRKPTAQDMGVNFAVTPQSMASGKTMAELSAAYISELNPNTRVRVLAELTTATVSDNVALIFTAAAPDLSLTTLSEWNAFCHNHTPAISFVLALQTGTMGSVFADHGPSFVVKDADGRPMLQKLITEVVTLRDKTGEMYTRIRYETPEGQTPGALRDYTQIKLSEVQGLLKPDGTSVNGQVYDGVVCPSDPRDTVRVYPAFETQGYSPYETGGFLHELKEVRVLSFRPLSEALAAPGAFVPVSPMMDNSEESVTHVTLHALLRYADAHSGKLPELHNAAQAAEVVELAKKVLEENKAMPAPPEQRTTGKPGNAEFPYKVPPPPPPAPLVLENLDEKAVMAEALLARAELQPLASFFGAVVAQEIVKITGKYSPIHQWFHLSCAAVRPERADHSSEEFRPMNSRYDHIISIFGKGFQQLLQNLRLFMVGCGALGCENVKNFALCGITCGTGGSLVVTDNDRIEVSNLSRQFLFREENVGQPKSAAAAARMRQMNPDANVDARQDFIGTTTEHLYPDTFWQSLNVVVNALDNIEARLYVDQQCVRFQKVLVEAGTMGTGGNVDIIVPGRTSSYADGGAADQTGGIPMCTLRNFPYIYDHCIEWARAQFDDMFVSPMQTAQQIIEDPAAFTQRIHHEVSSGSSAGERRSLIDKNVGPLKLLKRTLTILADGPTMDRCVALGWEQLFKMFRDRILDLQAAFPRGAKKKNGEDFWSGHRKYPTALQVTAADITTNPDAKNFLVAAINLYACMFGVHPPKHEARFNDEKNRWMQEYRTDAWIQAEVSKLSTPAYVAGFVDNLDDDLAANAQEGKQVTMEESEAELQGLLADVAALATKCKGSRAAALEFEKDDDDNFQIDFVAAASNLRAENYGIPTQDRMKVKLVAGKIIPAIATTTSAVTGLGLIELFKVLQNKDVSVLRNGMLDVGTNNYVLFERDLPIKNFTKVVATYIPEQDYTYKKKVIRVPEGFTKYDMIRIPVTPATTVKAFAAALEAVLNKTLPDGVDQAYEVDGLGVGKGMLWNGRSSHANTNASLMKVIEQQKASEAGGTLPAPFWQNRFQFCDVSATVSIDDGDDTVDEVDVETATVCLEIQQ
The experiment in a line: Leishmania donovani Ubiquitin Activating Enzyme (LdE1). The format is functional. The settings on record: 30 µM.

Assay [3] concerns the target AMP-activated protein kinase, AMPK (Homo sapiens) (UniProt P54646+O43741+P54619+Q9UGJ0+Q9Y478+Q13131+Q9UGI9). The experiment in a line: AMP-dependent Kinase enzyme assay. An in vitro enzyme assay that detects ADP turnover that is directly proportional to AMPK activity. This uses naive AMPK that is activated during the assay with MK-8722. The settings on record: 30 µM. The format is functional.

Assay [4] concerns the target Sialic acid-binding Ig-like lectin 9 (Homo sapiens) (UniProt Q9Y336). The experiment in a line: Hs-Siglec9 ALPHAscreen SOP 20170721. The conditions noted are these: 10 µM. For orientation: Bead proximity is the source of the signal in Alpha formats.
For the next assay, the system named is Trypanosoma cruzi. The experiment in a line: Trypanosoma cruzi phosphomannomutase and mannose-1-phosphate guanylyltransferase assay. Type of assay: functional. The settings on record: 10 µM.
Assay [5] addresses T2, Arginase-2, mitochondrial (Homo sapiens) (UniProt P78540).
T2 sequence (whole entry): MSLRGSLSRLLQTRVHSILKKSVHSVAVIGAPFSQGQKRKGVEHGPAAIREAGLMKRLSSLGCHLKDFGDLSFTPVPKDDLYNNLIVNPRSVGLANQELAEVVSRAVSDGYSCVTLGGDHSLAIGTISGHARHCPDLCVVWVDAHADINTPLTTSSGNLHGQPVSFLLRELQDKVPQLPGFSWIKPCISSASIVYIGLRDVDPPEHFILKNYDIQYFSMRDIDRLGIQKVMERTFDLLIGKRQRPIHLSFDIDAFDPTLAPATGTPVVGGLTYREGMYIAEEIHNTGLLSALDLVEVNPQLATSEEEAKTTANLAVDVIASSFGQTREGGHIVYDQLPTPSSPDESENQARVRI
The assay is described as follows: in vitro enzyme assay to detect the production of urea directly proportional to the activity of Arginase II. Note: in the data most compounds retested in dose-response had high values. The format is functional. The conditions noted are these: 33.3 µM.

In assay [6] the target is T3, Proteasome subunit beta (Trypanosoma cruzi) (UniProt O96673).
T3 sequence (whole entry): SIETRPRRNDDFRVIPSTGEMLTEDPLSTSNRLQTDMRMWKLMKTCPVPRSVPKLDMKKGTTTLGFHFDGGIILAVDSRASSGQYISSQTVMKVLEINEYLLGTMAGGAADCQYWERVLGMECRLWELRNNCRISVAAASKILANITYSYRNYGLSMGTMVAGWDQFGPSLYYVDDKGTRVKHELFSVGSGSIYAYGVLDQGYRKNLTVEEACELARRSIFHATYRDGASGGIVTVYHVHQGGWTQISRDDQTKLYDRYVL
The experiment in a line: Trypanosoma cruzi proteasome chymotrypsin-like activity (TcProtChymo) assay. Note: in the data most compounds retested in dose-response had high values. Type of assay: functional. The settings on record: 9.37 µM.

A further assay is filed under the species Homo sapiens. The assay is described as follows: To identify inhibition of the IFN signalling (Jak-Stat) pathway via expression of an eGFP reporter gene under the control of an IFN-stimulated response element (ISRE) containing MxA promoter. Type of assay: functional. The settings on record: 30 µM. In general terms: A reporter such as luciferase makes a cellular process visible.

In assay [7] the target is T4, Tyrosyl-tRNA synthetase, putative (Trypanosoma cruzi (strain CL Brener)) (UniProt Q4DSP6).
T4 sequence (whole entry): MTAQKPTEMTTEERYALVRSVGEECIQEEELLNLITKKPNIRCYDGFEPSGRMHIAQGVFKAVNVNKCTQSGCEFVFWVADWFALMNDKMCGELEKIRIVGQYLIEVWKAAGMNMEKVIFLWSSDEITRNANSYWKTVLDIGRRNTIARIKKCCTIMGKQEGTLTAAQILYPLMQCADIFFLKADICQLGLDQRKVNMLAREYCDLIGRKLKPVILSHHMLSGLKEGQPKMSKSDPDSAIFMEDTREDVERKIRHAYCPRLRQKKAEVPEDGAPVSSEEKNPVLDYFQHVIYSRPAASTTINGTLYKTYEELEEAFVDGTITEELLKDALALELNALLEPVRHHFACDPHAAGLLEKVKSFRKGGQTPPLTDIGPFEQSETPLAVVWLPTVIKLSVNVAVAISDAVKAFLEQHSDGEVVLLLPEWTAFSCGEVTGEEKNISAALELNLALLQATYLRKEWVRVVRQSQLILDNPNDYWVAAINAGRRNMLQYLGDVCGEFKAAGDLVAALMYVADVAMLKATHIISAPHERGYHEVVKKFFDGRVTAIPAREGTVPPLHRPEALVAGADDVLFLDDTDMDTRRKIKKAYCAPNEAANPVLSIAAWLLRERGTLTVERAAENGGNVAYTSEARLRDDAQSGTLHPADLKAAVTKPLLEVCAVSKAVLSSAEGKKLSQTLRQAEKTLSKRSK
The assay is described as follows: Trypanosoma cruzi tyrosyl tRNA synthetase (TcYRS) _High Tyrosine SOP. Note: in the data most compounds retested in dose-response had high values. The format is functional. The conditions noted are these: 30 µM.

The target of assay [8] is T4, Tyrosyl-tRNA synthetase, putative (Trypanosoma cruzi (strain CL Brener)). The assay is described as follows: Trypanosoma cruzi tyrosyl tRNA synthetase (TcYRS) SOP. Type of assay: functional. The settings on record: 30 µM.
Assay [9] addresses Chromo domain-containing protein 1 (Saccharomyces cerevisiae (strain ATCC 204508 / S288c) (Baker's yeast)) (UniProt P32657). The experiment in a line: ScCHD-1 Enzyme Inhibition Assay. Note: in the data most compounds retested in dose-response had high values. Type of assay: functional. The settings on record: 30 µM.

For some of these results: Potency and affinity values are given separately.

Chain of Chromo domain-containing protein 1 (Saccharomyces cerevisiae (strain ATCC 204508 / S288c) (Baker's yeast)) (P32657 whole entry, the tested form may be a part): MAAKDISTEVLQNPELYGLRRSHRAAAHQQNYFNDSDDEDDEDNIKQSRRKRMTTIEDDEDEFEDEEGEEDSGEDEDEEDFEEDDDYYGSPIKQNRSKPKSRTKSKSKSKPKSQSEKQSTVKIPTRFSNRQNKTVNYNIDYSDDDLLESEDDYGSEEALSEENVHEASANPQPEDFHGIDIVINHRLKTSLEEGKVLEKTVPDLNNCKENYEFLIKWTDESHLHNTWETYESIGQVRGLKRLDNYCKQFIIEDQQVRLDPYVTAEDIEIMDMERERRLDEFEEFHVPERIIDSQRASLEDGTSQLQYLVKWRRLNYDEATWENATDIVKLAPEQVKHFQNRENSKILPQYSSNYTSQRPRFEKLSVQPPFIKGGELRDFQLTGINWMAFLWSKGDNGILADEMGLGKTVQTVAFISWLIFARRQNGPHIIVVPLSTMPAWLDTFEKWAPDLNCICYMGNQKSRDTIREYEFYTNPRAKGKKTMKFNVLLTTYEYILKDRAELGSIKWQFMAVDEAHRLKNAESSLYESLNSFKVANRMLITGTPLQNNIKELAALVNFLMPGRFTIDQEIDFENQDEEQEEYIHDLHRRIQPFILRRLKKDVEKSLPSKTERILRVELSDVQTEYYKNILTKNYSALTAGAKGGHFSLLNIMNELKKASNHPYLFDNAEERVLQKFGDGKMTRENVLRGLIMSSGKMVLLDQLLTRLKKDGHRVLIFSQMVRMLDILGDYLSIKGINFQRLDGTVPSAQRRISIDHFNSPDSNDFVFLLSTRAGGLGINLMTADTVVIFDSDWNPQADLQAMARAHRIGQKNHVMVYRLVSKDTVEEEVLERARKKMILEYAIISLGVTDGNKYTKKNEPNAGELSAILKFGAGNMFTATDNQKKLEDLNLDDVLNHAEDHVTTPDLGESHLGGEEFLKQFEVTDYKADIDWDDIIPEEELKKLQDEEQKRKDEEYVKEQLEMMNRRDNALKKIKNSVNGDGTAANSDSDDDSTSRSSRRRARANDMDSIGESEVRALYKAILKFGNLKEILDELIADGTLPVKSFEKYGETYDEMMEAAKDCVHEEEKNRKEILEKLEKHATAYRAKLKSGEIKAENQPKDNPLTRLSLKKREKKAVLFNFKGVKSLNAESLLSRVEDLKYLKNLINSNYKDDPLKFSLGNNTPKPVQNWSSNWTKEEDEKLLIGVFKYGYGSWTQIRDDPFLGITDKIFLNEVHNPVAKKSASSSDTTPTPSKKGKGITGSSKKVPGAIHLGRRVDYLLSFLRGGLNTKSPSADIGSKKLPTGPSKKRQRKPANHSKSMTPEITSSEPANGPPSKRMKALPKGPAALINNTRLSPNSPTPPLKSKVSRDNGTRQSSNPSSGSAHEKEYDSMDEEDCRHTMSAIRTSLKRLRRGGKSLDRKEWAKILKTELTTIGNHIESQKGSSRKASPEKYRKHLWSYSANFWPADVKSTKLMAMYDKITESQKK
Chain of Sialic acid-binding Ig-like lectin 9 (Homo sapiens) (Q9Y336 whole entry): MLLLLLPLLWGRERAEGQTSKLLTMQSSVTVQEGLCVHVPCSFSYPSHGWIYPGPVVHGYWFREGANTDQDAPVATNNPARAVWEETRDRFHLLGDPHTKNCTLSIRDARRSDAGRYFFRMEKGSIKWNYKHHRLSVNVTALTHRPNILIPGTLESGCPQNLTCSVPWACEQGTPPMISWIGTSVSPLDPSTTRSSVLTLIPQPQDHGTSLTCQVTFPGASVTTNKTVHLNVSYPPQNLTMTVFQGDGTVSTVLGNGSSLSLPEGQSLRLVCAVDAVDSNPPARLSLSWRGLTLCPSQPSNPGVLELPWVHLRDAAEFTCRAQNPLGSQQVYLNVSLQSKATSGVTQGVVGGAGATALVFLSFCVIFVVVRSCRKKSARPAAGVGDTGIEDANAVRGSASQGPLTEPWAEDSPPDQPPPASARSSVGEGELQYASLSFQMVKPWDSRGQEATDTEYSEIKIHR
Chain of Protein translocase subunit SecA (Escherichia coli (strain K12)) (P10408 whole entry): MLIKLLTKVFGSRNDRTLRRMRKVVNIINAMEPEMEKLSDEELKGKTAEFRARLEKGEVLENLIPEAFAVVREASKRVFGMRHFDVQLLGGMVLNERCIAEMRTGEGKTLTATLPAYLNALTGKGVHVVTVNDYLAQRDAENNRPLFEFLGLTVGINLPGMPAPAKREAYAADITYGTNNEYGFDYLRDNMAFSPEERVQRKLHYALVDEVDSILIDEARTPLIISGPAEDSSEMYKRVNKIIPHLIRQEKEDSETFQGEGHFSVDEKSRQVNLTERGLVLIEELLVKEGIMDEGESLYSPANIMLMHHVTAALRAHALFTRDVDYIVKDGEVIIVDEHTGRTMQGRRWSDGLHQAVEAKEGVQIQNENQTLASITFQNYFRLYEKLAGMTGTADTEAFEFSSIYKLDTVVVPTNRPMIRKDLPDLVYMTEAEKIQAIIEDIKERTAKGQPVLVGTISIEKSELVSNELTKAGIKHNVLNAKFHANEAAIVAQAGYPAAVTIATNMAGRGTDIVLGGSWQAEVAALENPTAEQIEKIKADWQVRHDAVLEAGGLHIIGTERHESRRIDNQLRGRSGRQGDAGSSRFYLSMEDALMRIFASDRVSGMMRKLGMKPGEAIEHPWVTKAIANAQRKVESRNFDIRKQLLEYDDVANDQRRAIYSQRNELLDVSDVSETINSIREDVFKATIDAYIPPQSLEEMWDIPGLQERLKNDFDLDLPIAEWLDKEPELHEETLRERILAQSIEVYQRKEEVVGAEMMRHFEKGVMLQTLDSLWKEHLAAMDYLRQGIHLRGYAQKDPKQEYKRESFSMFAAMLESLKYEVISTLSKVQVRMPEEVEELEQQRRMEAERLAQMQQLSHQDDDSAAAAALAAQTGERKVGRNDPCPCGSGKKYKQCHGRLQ

Regarding `COCc1cc(O)nc(C2CCCN(Cc3cc(OC)ccc3F)C2)n1` (stereo unspecified), the Percent Effect is -7.04% in assay [1]; 1.35% in assay [2]; 4.88% in assay [3]; 5.64% in assay [4]; -3.56% in the assay on Trypanosoma cruzi; -2.09% in assay [5]. The Percent Effect in [6] was -0.312%; in the assay listed under Homo sapiens, 16.7%; in assay [7] it was -2.15%; in assay [8] it was -1.3%; in assay [9], -9.01%.

On to `Cc1ccc(C(=O)Nc2cn[nH]c2)cn1`, for which the Percent Effect in assay [1] is 0.472%; in assay [2], 13.2%; in assay [3], 9.28%; in [4] it was 0.161%; in the assay on Trypanosoma cruzi, -1.13%; in [5], -3.45%. For the same compound, the Percent Effect in [6] was 8.69%; in the assay filed under Homo sapiens it was 6.9%; in [7] it was 1.47%; in assay [8] it was 19.5%; in assay [9] it was -10.8%.

For `CCN1CC(C(=O)NCc2ccnc(-n3ccnc3C)c2)CC1=O` (stereo unspecified), the Percent Effect is -2.69% in [1]; 0% in [2]; -12.9% in assay [3]; -7.63% in [4]; 0% in the assay on Trypanosoma cruzi; -3.18% in assay [5]. Besides, the Percent Effect was 3.02% in [6]; 20.3% in the assay filed under Homo sapiens; -1.07% in assay [7]; -2.5% in assay [8]; -4.95% in [9].

`c1ccc(OCCN2CCCC(c3noc(C4CC4)n3)C2)cc1` (stereo unspecified): the Percent Effect in assay [1] was -8.89%; in assay [2] it was 0%; in assay [3], 3.25%; in assay [4], -3.02%; in the assay on Trypanosoma cruzi it was -3.02%; in assay [5], -1.56%. For the same compound, the Percent Effect in assay [6] was 10.1%; in the assay listed under Homo sapiens it was 6.37%; in assay [7], -4.92%; in assay [8] it was 1.24%; in assay [9] it was -2.68%.

Take `CN(Cc1cccs1)C(=O)CN1CCCC1Cn1cncn1` (stereo unspecified): the Percent Effect in assay [1] was -1.48%; in assay [2] it was 10.4%; in [3], -63.7%; in assay [4], 2.24%; in the assay with Trypanosoma cruzi, -1.08%; in assay [5], -5.52%. In addition, the Percent Effect in assay [6] is 20.3%; in the assay listed under Homo sapiens, -3.55%; in assay [7], 7.53%; in [8], 13.6%; in assay [9], -2.25%.

On to `CC(=O)c1cccc(OCC(=O)NS(=O)(=O)c2ccc(C)s2)c1`, for which the Percent Effect in assay [1] was -6.93%; in assay [2] it was 12.7%; in assay [3], -2.86%; in [4], 9.9%; in the assay on Trypanosoma cruzi it was 4.63%; in assay [5], -4.56%. The Percent Effect in assay [6] is 3.85%; in the assay filed under Homo sapiens, -8.7%; in assay [7] it was 3.45%; in assay [8], 13.9%; in assay [9] it was -6.95%.

In the case of `CCC(CC)c1cc(CNC(=O)N2CCOCC2CC)on1` (stereo unspecified), the Percent Effect in assay [1] is -3.39%; in [2], 0%; in assay [3] it was -0.644%; in assay [4], 2.45%; in the assay on Trypanosoma cruzi, 7.33%; in assay [5], -1.24%. Besides, the Percent Effect in assay [6] is 0.0858%; in the assay filed under Homo sapiens, -31.4%; in assay [7], 0%; in assay [8], 1.24%; in [9] it was -0.017%.

Regarding `Cn1cc(CN2CCCC3(CCN(Cc4cccnc4)C3=O)C2)cn1` (stereo unspecified), the Percent Effect was -0.768% in assay [1]; 21.6% in [2]; -0.596% in assay [3]; -4.91% in [4]; 3.81% in the assay on Trypanosoma cruzi; 7.33% in [5]. Besides, the Percent Effect is 14% in [6]; -9.12% in the assay listed under Homo sapiens; 1.08% in assay [7]; 12.8% in assay [8]; 1.58% in assay [9].

As for `Cc1nccn1CCC1CCCCN1Cc1ccc(N(C)C)nc1` (stereo unspecified), the Percent Effect was -1.41% in [1]; 5.33% in [2]; -3.72% in [3]; -2.2% in [4]; -6.91% with Trypanosoma cruzi; 4.69% in [5]. The Percent Effect in assay [6] was 21.4%; in the assay filed under Homo sapiens, 9.79%; in assay [7], 0.546%; in assay [8], 11.1%; in [9], -5.71%.

Take `CCN(Cc1ccc2c(c1)OCCO2)S(=O)(=O)N(C)C(C)C`: the Percent Effect in assay [1] was -5.7%; in assay [2] it was 7.79%; in assay [3] it was 3.89%; in assay [4] it was 16%; with Trypanosoma cruzi, 5.99%; in assay [5], 0.356%. In addition, the Percent Effect was 3.38% in assay [6]; 9.12% in the assay filed under Homo sapiens; 0% in [7]; 14.6% in [8]; -6.79% in assay [9].

For the compound `CC(=O)N1CCNCC1c1cccc(C(=O)N(C)C)c1` (stereo unspecified), the Percent Effect in [1] was -0.644%; in assay [2] it was -6.76%; in assay [3] it was 10.3%; in [4] it was -0.354%; with Trypanosoma cruzi, -4.94%; in [5] it was 4.41%. Moreover, the Percent Effect in assay [6] is -3.43%; in the assay listed under Homo sapiens it was 4.59%; in [7] it was 1.07%; in assay [8], 1.3%; in [9] it was 0.199%.
